# Compound activity: PubChem, Buhrlage Lab, Dana-Farber Cancer Institute and Novartis Institutes for BioMedical Research (Cambridge, Mass)
# USP28 block = inhibitors of human USP28 deubiquitinase; Ubiquitin carboxyl-terminal hydrolase 28 (Homo sapiens), Q96RU2; inhibition, % at 25 µM; purified USP28, Ub-rhodamine cleavage fluorescence, 30 min; 47,000 tested, 3% active
# USP17 block = inhibitors of human USP17 deubiquitinase | 47,000 tested, 6.5% active | Ubiquitin carboxyl-terminal hydrolase 17-like protein 5 (Homo sapiens), A8MUK1 | purified USP17, Ub-rhodamine cleavage fluorescence, 3 h | inhibition, % at 50 µM | AID 1645855, 2021
# Target sequence (A8MUK1 whole entry, looked up): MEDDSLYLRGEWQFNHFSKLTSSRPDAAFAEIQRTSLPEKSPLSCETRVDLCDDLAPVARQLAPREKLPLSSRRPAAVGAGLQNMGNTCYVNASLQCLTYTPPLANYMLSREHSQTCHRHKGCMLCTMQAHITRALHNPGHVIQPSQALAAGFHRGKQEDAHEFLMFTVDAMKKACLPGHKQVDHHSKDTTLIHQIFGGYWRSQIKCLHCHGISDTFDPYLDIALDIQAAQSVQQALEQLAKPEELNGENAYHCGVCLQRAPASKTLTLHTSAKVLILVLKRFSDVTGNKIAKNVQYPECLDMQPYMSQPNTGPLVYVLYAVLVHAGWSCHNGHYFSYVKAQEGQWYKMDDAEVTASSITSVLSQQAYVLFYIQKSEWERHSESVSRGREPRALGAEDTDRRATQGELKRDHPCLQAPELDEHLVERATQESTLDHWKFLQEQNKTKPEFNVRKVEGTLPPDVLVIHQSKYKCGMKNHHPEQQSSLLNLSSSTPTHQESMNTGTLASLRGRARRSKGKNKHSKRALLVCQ
# USP30 inh = inhibitors of human USP30 deubiquitinase. 47,000 tested, 5.3% active. inhibition, % at 25 µM. Ubiquitin carboxyl-terminal hydrolase 30 (Homo sapiens), Q70CQ3. AID 1645860, 2021. purified USP30, Ub-rhodamine cleavage fluorescence
# USP10 block = inhibitors of human USP10 deubiquitinase; 47,000 tested, 1.1% active; Ubiquitin carboxyl-terminal hydrolase 10 (Homo sapiens), Q14694; inhibition, % at 20 µM; purified USP10, Ub-rhodamine fluorescence, 60 min
# USP8 inh = inhibitors of human USP8 deubiquitinase. purified USP8, Ub-rhodamine cleavage fluorescence, 30 min. inhibition, % at 20 µM. 47,000 tested, 4.2% active
# * hit, by the source's call; · = not tested or not shown. The list is not random: actives were taken first. Their share in the collection is about 14%. Cut-off read from the data, not from the text of the source: active = inhibition above about 30%; inactive = the rest.
SMILES,USP28 block,USP17 block,USP30 inh,USP10 block,USP8 inh
CC(=O)N1C[C@@H]2C[C@@]3(C)[C@H](CCCC[C@@H]13)N2C(=O)c1cc(C)nc2onc(C)c12,18,-36,-18,2,17
O=C(COc1cccc2c1CCN(Cc1cccnc1)C2=O)Nc1ccc2c(c1)OCCO2,90*,59*,5,-2,-88
O=C(CSc1ncnc2c1oc1ccccc12)Nc1cccc2ccccc12,0,8,16,15,12
O=C(NC1CCCCC1)C(c1ccc(F)cc1)N(Cc1ccccc1)C(=O)CN1C(=O)c2ccccc2S1(=O)=O (configuration not stated),15,7,45*,28,17
COc1ccc(NC(=O)c2nnn(-c3cccc(C)c3)c2C)cc1,59*,14,21,8,15
Cc1sc(NC(=O)Cn2nnc3ccccc32)nc1-c1ccc2c(c1)CCN2C(=O)C1CCCCC1,13,31*,30,1,8
O=C(c1cc(-c2ccccc2)nn1-c1ccccc1)N1CCN(C(=O)C2CCCO2)CC1 (configuration not stated),14,9,37*,-2,10
O=C(NCc1ccccc1)c1ccc(-c2cncnc2)nc1,0,21,1,-2,0
Cc1ccc(CCNC(=O)c2nn(C34CC5CC(CC(C5)C3)C4)cc2[N+](=O)[O-])cc1,23,9,47*,17,-19
CN1CC(=O)N(C2CCCNC2)Cc2c(NCc3ccccc3F)ncnc21 (configuration not stated),1,-35,-2,-3,-107
Cc1noc(-c2cccc(=O)n2CC(=O)Nc2ccc(C)c(F)c2)n1,9,9,31*,2,14
Cc1ccc2[nH]c(=O)c(CN(CC3CCCO3)S(C)(=O)=O)cc2c1 (configuration not stated),8,2,23,-4,-2
O=c1[nH]c(-c2ccccc2)nc2c1CCN(S(=O)(=O)c1cccc3cccnc13)C2,7,·,12,4,11
C[C@H](Cc1cc2c(cc1O)OCO2)[C@@H](C)Cc1cc2c(cc1O)OCO2,97*,100*,93*,84*,64*
Cc1cccc2c(=O)n(C)c(CCC(=O)NCc3cc(F)ccc3F)nc12,9,38*,45*,-1,5
Cc1cccc(-n2nc(-c3nc(-c4cccc(Cl)c4)no3)c3ccccc3c2=O)c1,-3,-3,0,5,-1
Cn1c(=O)c2c(nc3n(CCO)c(-c4ccc(Cl)cc4)cn23)n(C)c1=O,10,5,36*,0,-11
COc1ccc(CNC(=O)NC2CCN(c3ccc(F)cc3)C2=O)cc1 (configuration not stated),0,6,4,1,15
CC(=O)NCCC(=O)N(c1ccc(Oc2ccccc2)cc1)c1nc2ccccc2s1,-4,7,-12,1,3
O=C(COC(=O)c1cc(Cl)c2c(c1)OCO2)Nc1ccc2[nH]c(=O)[nH]c2c1,51*,57*,-27,29,17
COC(=O)[C@H](Cc1ccc(O)cc1)NC(=O)c1ccc(Cl)cc1,-1,5,13,5,2
COc1ccc2occ(CC(=O)Nc3nnc(SC)s3)c2c1,3,33*,-56,-4,0
Cn1c(CCN2CCOCC2)nc2cc(NC(=O)C3CCCCC3)ccc21,8,11,26,3,22
Cc1cc(F)ccc1NC(=O)Cn1c(C)cc(C)c1-c1nc(C2CC2)no1,4,48*,-7,5,0
Cc1ccc(S(=O)(=O)N(CC#N)c2nc3nc(C)c(Cl)c(C)n3n2)cc1,33*,-1,16,-2,18
SMILES,USP28 block,USP17 block,USP30 inh,USP10 block,USP8 inh
CO[C@@H]1C[C@@H](C[C@H]2CC[C@H](C)[C@H]([C@@H](C)C(=O)O)O2)O[C@]2(O[C@](C)([C@H]3CC[C@@](C)([C@@H]4O[C@@H]([C@H]5O[C@](C)(O)[C@H](C)C[C@@H]5C)C[C@@H]4C)O3)C[C@H]2C)[C@@H]1C,5,16,34*,8,8
Nc1nn(-c2ccccc2)cc1-c1cccs1,-2,-3,-20,-7,36*
COc1cc2c(cc1OC)C(COc1ccccc1OC)N(C(=O)c1ccc3ccccc3c1)CC2 (configuration not stated),4,52*,-31,-3,88*
Cn1cccc1C(=O)N1CC[C@@H]2Oc3ccccc3S(=O)(=O)N(CC3CC3)[C@H]2CC1,6,0,6,2,0
Cc1ccc(NC(=O)Cn2c(N3CCOCC3)nc3cc(C)n(C)c3c2=O)cc1,-11,14,49*,-4,5
CC1Cc2ccccc2N1S(=O)(=O)c1cccc(C(=O)NCc2ccc3c(c2)OCO3)c1 (configuration not stated),-8,19,-3,10,39*
Cc1nc(NCc2ccc3c(c2)OCO3)ncc1C(=O)N1CCOCC1,-14,-12,-53,-11,-9
Clc1ccc(CN=C(Nc2ccccc2)NC2CC2)c(Cl)c1,25,5,31*,-1,11
COc1ccc(C(=O)NCCn2ncc3c(N4CCCC4)ncnc32)cc1OC,-2,-1,2,-2,-5
O=C(O)c1ccc2c(c1)C1(CCCCC1)CN2C(=O)c1cnc2ccccc2c1,-91,-134,-274,0,-129
O=C(Cn1c(=O)[nH]c2c(-c3ccccc3)c[nH]c2c1=O)NCc1ccccc1Cl,-35,-20,-96,0,41*
O=c1cc(CN2CCc3ccccc3C2)nc2nc(NCc3ccc(Cl)cc3)[nH]n12,30*,28,49*,9,-85
COc1cnc(CSc2ncccn2)cc1OCC(=O)Nc1cccc(F)c1,4,-7,32*,3,-61
Cc1ccc(S(=O)(=O)Nc2cc3c(cc2Cl)OCCO3)cc1,1,-6,6,1,4
CC(C)c1cc(=O)[nH]c(SCc2nc3ccccc3[nH]2)n1,-20,-25,-9,0,-88
Cc1ccc(C(=O)N2CCc3cc(-c4csc(NC(=O)Cn5nnc6ccccc65)n4)ccc32)cc1,23,43*,8,14,57*
Cc1noc([C@@H]2C[C@H]3CN(Cc4ccc(C)o4)C[C@H]3O2)n1,-20,-22,-63,-1,-45
O=C1c2ccccc2-n2c1nc1ccccc1c2=O,-7,50*,-12,5,21
O=C(c1cn(-c2ccc(F)cc2)nn1)N1CCN(c2ccccc2)CC1,-3,-15,-21,-1,6
CC(CNC(=O)c1nc(-c2ccc3c(c2)OCC(=O)N3C)no1)c1ccccc1 (configuration not stated),39*,3,29,6,26
CN1C(=O)COc2cc(-c3noc(C(=O)NCCc4ccccc4)n3)ccc21,13,9,15,6,29
O=C(Nc1ccccc1)c1noc2c1CCc1sccc1-2,19,37*,4,5,4
Cc1ccc(C(=O)OC(C)C(=O)Nc2sccc2C(N)=O)cc1C (configuration not stated),-20,-31,-93,-15,-1
COc1ccc(-n2nnc(C(=O)N3CCC4(CC3)OCCO4)n2)cc1,5,12,9,0,13
Nc1c(C(=O)Nc2ccc3c(c2)OCO3)sc2nc(-c3cccnc3)ccc12,33*,61*,-2,-6,-27
Cc1c(C(=O)N(C)c2nc3c(s2)CCc2occc2-3)oc2ccccc12,40*,79*,66*,9,48*
